Experimental data reported in PubChem BioAssay (Tox21).
Values without a mark were called inactive. Records with an inconclusive call do not appear. A call without a number means that no potency is given here. Activity calls are given as the source filed them. Unless noted, calls come from the whole dose curve; as a rule, active = well fitted curve in the direction sought with a large enough effect in the repeat runs; inconclusive = weak or mixed curves; inactive = no such curve, though single readings can be large; an effect the other way counts as inactive or inconclusive.

Experiments:
[1] = target: Luciferin 4-monooxygenase (Photinus pyralis) (UniProt P08659); assay: qHTS assay to identify small molecule inhibitors of firefly luciferase (AID 1224835); note: nearly all actives have a fitted effect of over 25% in size; note: potency is the fitted concentration of half-maximal effect
Luciferin 4-monooxygenase (Photinus pyralis), sequence (P08659 whole entry, looked up): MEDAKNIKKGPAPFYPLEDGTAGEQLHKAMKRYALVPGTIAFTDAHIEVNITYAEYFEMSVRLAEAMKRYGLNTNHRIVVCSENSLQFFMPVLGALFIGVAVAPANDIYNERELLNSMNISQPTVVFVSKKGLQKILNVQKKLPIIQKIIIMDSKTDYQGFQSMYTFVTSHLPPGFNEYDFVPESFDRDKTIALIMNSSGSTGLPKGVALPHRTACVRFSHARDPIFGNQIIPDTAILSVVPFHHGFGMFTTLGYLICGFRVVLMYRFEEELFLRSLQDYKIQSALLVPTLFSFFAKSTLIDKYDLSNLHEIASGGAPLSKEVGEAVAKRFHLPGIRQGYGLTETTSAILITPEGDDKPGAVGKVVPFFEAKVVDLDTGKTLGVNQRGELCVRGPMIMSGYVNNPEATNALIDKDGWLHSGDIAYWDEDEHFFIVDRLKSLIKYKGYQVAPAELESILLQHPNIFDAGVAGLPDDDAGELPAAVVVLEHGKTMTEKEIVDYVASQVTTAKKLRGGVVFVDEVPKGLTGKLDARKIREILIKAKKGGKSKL
Procedure, shortened: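 Quantitative HTS format; KM concentrations of both substrates. Purified P. pyralis FLuc activity quantified from luminescence images.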

[2] = qHTS assay to identify small molecule agonists of the constitutive androstane receptor (CAR) signaling pathway - cell viability counter screen (AID 1224836); note: nearly all actives have a fitted effect of over 45% in size; note: potency is the fitted concentration of half-maximal effect
Procedure, shortened: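 Using CellTiter-Fluor, viability of HepG2 cells harbouring hCAR and CYP2B6-2.2kb was measured following 23 h incubation with a 15-concentration compound series plus PK11195 (0.75 uM final).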

[3] = qHTS assay to identify small molecule antagonists of the constitutive androstane receptor (CAR) signaling pathway - cell viability counter screen (AID 1224837); note: nearly all actives have a fitted effect of over 45% in size; note: potency is the fitted concentration of half-maximal effect
Procedure, shortened: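 HepG2 cells stably carrying hCAR and CYP2B6-2.2kb reporter, stimulated with 50 nM CITCO and compounds at 15 concentrations for 23 h at 37 C. Viability measured by CellTiter-Fluor fluorescence.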

[4] = target: Nuclear receptor subfamily 1 group I member 3 (Homo sapiens) (UniProt Q14994); assay: qHTS assay to identify small molecule antagonists of the constitutive androstane receptor (CAR) signaling pathway (AID 1224838); note: nearly all actives have a fitted effect of over 40% in size; note: potency is the fitted concentration of half-maximal effect
Nuclear receptor subfamily 1 group I member 3 (Homo sapiens), sequence (Q14994 whole entry, looked up): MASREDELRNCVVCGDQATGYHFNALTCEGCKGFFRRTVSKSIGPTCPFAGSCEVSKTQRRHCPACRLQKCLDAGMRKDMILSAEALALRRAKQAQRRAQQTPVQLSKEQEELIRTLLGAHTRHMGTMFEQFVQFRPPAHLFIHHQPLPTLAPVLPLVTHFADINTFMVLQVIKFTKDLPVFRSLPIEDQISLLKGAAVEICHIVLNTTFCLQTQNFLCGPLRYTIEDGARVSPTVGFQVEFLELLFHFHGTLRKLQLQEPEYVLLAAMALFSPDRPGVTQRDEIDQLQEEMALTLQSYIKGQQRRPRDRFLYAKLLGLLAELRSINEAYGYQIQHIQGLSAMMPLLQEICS
Procedure, shortened: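 HepG2 cells stably carrying hCAR and a CYP2B6-2.2kb luciferase reporter, seeded 4 hrs before compound (15 concentrations). Stimulated with 50 nM CITCO for 24 hr at 37 C. ONE-Glo luminescence read after 30 min at room temperature.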

[5] = target: Nuclear receptor subfamily 1 group I member 3 (Homo sapiens) (UniProt Q14994); assay: qHTS assay to identify small molecule agonists of the constitutive androstane receptor (CAR) signaling pathway (AID 1224839); note: nearly all actives have a fitted effect of over 15% in size; note: potency is the fitted concentration of half-maximal effect
Procedure, shortened: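 Double-stable HepG2 cells (hCAR, CYP2B6-2.2kb) seeded 4 h before compound addition. Exposure 24 h with 0.75 uM PK11195 final. Luciferase detected by ONE-Glo.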

[6] = qHTS assay to identify small molecule agonists of the estrogen related receptor signaling pathway with the pleiotropic PPARgamma coactivator (PGC) from Tox21 10K library (AID 1224842); note: nearly all actives have a fitted effect of over 15% in size
Procedure, shortened: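 PGC/ERR reporter cells (NTP line) were seeded 2,000 per well, rested 6 h at 37 C/5% CO2, then pin-dosed with compounds in DMSO for 18 h at 37 C; luciferase read by One-Glo luminescence after 30 min at room temperature.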

[7] = qHTS assay to identify small molecule agonists of the hypoxia (HIF-1) signaling pathway - cell viability counter screen (AID 1224844; calls by dose curve; note: nearly all actives have a fitted effect of over 50% in size; note: potency is the fitted concentration of half-maximal effect)
Procedure, shortened: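 HRE-bla ME-180 cells, 2,000/well in 0.5% dialyzed FBS medium, treated 17 h at 37C with compounds. Viability read in the same wells as the bla reporter, by CellTiter-Glo luminescence after 30 min at room temperature.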

[8] = qHTS assay to identify small molecule agonists of H2AX (AID 1224845; active = well fitted activation curve with a large enough effect in the signal ratio in the repeat runs, not every such curve was filed as active; the % refers to the signal ratio; note: potency is the fitted concentration of half-maximal effect)
Procedure, shortened: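 Wild-type CHO-K1 cells plated overnight, then exposed 3 hr at 37C to compounds at 15 concentrations (0.76% DMSO). Lysed, then HTRF anti-pH2AX(S139)-cryptate/anti-H2AX-d2 detection after 24 hr at room temperature; emissions 665 and 620 nm.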

[9] = qHTS assay to identify small molecule agonists of H2AX - cell viability counter screen (AID 1224847; calls by dose curve; note: nearly all actives have a fitted effect of over 30% in size; note: potency is the fitted concentration of half-maximal effect)
Procedure, shortened: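 Quantitative HTS viability measurement: CHO-K1 wild-type cells in serum (10% FBS) medium, short 3 hr drug exposure at 37C with 0.76% DMSO, CellTiter-Glo luminescent detection.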

[10] = qHTS assay to identify small molecule agonists of the estrogen related receptor (ERR) signaling pathway from Tox21 library (AID 1224849; calls by dose curve; note: nearly all actives have a fitted effect of over 15% in size); conditions: ERR reporter cell line, ONE-Glo luciferase, 18 h; at 92.4 µM (top of the series) unless noted
Procedure, shortened: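 ERR reporter cells (NTP line) pre-incubated 6 hours at 37 C, then exposed to compounds for 18 hours at 37 C. ONE-Glo luciferase luminescence was read after 30 minutes at room temperature.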

[11] = qHTS RealTime-Glo MT Cell Viability Assay in HepG2 cells - 24 hour (AID 1224867); note: nearly all actives have a fitted effect of over 50% in size; note: potency is the fitted concentration of half-maximal effect
Procedure, shortened: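 Cell number in HepG2 cultures estimated from NanoLuc luminescence generated by metabolic reduction of a prosubstrate by living cells. The homogeneous, nonlytic format allowed repeated reads at 0, 8, 16, 24, 32 and 40 h of compound exposure.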

[12] = A CellTox Green Cytotoxicity Assay to monitor cytotoxicity in HEK293 cells - 0 hour (AID 1224869); note: nearly all actives have a fitted effect of over 50% in size
Procedure, shortened: (§1)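 HEK293 cells, 600/well, were preincubated 5 hours and then exposed to compounds at 37 C for up to 40 hours. A cell-impermeant cyanine dye staining dead-cell DNA was read by fluorescence at 0, 8, 16, 24, 32 and 40 h time points.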

[13] = qHTS RealTime-Glo MT Cell Viability Assay in HepG2 cells - 40 hour (AID 1224870); note: nearly all actives have a fitted effect of over 50% in size; note: potency is the fitted concentration of half-maximal effect
Procedure, shortened: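 HepG2 cells mixed with RealTime-Glo MT reagents (NanoLuc plus cell-permeant prosubstrate) were seeded at 600 cells/well, incubated 5 h at 37 C/5% CO2, then pinned with compounds in DMSO; nonlytic luminescence tracked viability during 40 h treatment.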

[14] = A CellTox Green Cytotoxicity Assay to monitor cytotoxicity in HEK293 cells - 40 hour (AID 1224871); note: nearly all actives have a fitted effect of over 45% in size; note: potency is the fitted concentration of half-maximal effect
Procedure, shortened: as §1

[15] = qHTS assay to identify small molecule antagonists of the estrogen related receptor signaling pathway with the pleiotropic PPARgamma coactivator (PGC) from Tox21 10K library - cell viability counter screen (AID 1224840; active = well fitted cell-killing curve with a large enough effect in the repeat runs, not every such curve was filed as active; note: nearly all actives have a fitted effect of over 40% in size; note: potency is the fitted concentration of half-maximal effect)
Procedure, shortened: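 PGC/ERR cells (2,000/well) plated 6 h, then compound-treated for 17.5 h at 37 C. Viability measured by CellTiter-Fluor fluorescence after 30 min at 37 C, multiplexed with the pathway assay.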

[16] = target: Thyrotropin receptor (Homo sapiens) (UniProt P16473); assay: qHTS assay to identify small molecule agonists of the thyroid stimulating hormone receptor (TSHR) signaling pathway (AID 1224843; calls by dose curve; note: nearly all actives have a fitted effect of over 45% in size; note: potency is the fitted concentration of half-maximal effect)
Thyrotropin receptor (Homo sapiens), sequence (P16473 whole entry, looked up): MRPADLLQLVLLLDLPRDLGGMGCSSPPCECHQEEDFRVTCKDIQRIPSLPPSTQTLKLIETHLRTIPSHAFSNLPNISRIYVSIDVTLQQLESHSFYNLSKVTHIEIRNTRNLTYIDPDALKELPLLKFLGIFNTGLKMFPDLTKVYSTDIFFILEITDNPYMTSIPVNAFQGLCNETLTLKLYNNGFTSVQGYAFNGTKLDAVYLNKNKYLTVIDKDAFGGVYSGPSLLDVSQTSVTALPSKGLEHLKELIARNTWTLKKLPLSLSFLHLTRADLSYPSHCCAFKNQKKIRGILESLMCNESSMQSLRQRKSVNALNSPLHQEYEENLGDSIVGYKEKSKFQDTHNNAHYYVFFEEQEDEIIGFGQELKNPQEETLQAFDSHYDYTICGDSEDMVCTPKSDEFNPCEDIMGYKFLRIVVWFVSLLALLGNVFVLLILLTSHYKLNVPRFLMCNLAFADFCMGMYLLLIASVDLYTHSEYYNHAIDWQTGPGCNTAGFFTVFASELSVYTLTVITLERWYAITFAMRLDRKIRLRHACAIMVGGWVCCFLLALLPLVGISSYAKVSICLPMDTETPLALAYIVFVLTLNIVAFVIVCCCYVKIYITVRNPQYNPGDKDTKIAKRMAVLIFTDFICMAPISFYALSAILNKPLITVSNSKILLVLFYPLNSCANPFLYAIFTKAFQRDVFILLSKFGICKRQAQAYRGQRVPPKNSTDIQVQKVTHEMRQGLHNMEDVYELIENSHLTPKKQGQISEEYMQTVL
Procedure, shortened: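 Cell line HEK293 with TSHR; density 800/well. Exposure 30 min RT. Readout HTRF cAMP (cAMP-d2/anti-cAMP-cryptate), 1 h RT before reading.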

[17] = qHTS assay to identify small molecule agonists of the hypoxia (HIF-1) signaling pathway (AID 1224846; active = well fitted activation curve with a large enough effect in the signal ratio in the repeat runs, not every such curve was filed as active; the % refers to the signal ratio)
Procedure, shortened: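 HRE-bla ME-180 beta-lactamase reporter cells in medium with 0.5% dialyzed FBS, pre-incubated 5 h then exposed to compounds 17 h at 37C, 5% CO2; reporter induction read with CCF4-AM FRET substrate.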

[18] = qHTS RealTime-Glo MT Cell Viability Assay in HEK293 cells - 32 hour (AID 1224868); note: nearly all actives have a fitted effect of over 50% in size; note: potency is the fitted concentration of half-maximal effect
Procedure, shortened: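 Homogeneous bioluminescent viability format in HEK293 cells (600 cells/well). Following 5 h at 37 C/5% CO2, 23 nL compound was pintooled; the signal was measured repeatedly during 40 h incubation.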

[19] = qHTS assay to identify small molecule antagonists of the estrogen related receptor signaling pathway with the pleiotropic PPARgamma coactivator (PGC) from Tox21 10K library (AID 1224841; call rule not given here; note: potency is the fitted concentration of half-maximal effect)
Procedure, shortened: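 PGC/ERR cell line, 2,000 cells/well, pre-incubated 6 hours at 37 C, then exposed to compounds for 18 hours at 37 C; luciferase read with One-Glo luminescence after 30 min at room temperature.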

[20] = qHTS assay to identify small molecule antagonists of the estrogen related receptor (ERR) signaling pathway from Tox21 library (AID 1224848); note: nearly all actives have a fitted effect of over 50% in size; note: potency is the fitted concentration of half-maximal effect
Procedure, shortened: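 Screening used an ERR reporter line supplied by NTP, exposed for 18 h at 37 C to library compounds delivered in DMSO. Signal was luciferase luminescence developed with ONE-Glo at room temperature for 30 min.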

Row | Compound | Potency [1] | Potency [2] | Potency [3] | Potency [4] | Potency [5] | Potency [6] | Potency [7] | Potency [8] | Potency [9] | activity change, positive = activation [10] | Potency [11] | Potency [12] | Potency [13] | Potency [14] | Potency [15] | Potency [16] | outcome [17] | Potency [18] | Potency [19] | Potency [20]
1 | O=c1ssc(Cl)c1Cl | 17.8 µM (active) | 61.1 µM (active) | 54.5 µM (active) | 54.5 µM (active) | inactive | inactive | 17.4 µM (active) | inactive | 89.8 µM (active) | -17.9% | 21.9 µM (active) | inactive | 21.9 µM (active) | 21.9 µM (active) | – | – | – | – | – | –
2 | CCOP(=S)(OCC)SCS(=O)(=O)C(C)(C)C | inactive | inactive | inactive | inactive | – | – | inactive | – | inactive | – | inactive | inactive | inactive | inactive | inactive | inactive | inactive | inactive | – | –
3 | CC1(C)C(/C=C(\Cl)C(F)(F)F)C1C(=O)OC(C#N)c1cccc(Oc2ccccc2)c1 (configuration not stated) | inactive | inactive | inactive | – | inactive | – | inactive | inactive | inactive | – | inactive | inactive | inactive | – | inactive | inactive | – | – | – | –
4 | SCc1ccco1 | inactive | inactive | inactive | inactive | – | – | inactive | inactive | inactive | – | inactive | inactive | inactive | inactive | – | inactive | inactive | inactive | – | –
5 | OC(c1ccc(Cl)cc1)(c1ccc(Cl)cc1)C(Cl)(Cl)Cl | inactive | inactive | inactive | inactive | – | inactive | 21.9 µM (active) | – | – | – | inactive | inactive | inactive | 49 µM (active) | inactive | – | – | – | inactive | inactive
6 | O=[N+]([O-])c1ccc(Oc2ccc(C(F)(F)F)cc2[N+](=O)[O-])cc1 | inactive | inactive | inactive | inactive | – | inactive | inactive | inactive | inactive | -23.5% | inactive | inactive | – | inactive | inactive | inactive | inactive | 19.5 µM (active) | inactive | –
7 | CCOC(=O)CC(=O)CCl | inactive | inactive | inactive | inactive | inactive | – | – | inactive | inactive | – | inactive | inactive | inactive | 54.9 µM (active) | inactive | – | – | – | – | –
8 | CC(=O)c1cc(C(C)(C)C)cc2c1CCC2(C)C | inactive | inactive | inactive | inactive | – | inactive | inactive | – | – | -2.02% | inactive | inactive | inactive | 38.9 µM (active) | inactive | – | inactive | inactive | inactive | inactive
9 | c1ccc2cc3c(cc2c1)-c1cccc2cccc-3c12 | inactive | inactive | inactive | inactive | 0.955 µM (active) | inactive | inactive | inactive | inactive | – | inactive | inactive | inactive | inactive | – | – | – | inactive | inactive | inactive
10 | Oc1ccccc1Br | inactive | inactive | inactive | inactive | inactive | – | inactive | inactive | inactive | – | inactive | inactive | inactive | inactive | inactive | – | inactive | – | – | –
11 | CC(C)(c1ccc(O)c(-c2ccccc2)c1)c1ccc(O)c(-c2ccccc2)c1 | inactive | 54.5 µM (active) | 68.6 µM (active) | – | 17.2 µM (active) | inactive | 17.4 µM (active) | – | 25.3 µM (active) | -69.8% | 49 µM (active) | inactive | – | – | 54.5 µM (active) | – | – | 21.9 µM (active) | 48.6 µM (active) | 24.3 µM (active)
12 | Clc1ccc(Oc2ccccc2)cc1 | inactive | inactive | inactive | inactive | inactive | – | inactive | inactive | inactive | – | inactive | inactive | inactive | – | inactive | – | inactive | – | – | –
13 | CC(Cl)CN(C)C (configuration not stated) | inactive | inactive | inactive | inactive | inactive | – | – | inactive | inactive | – | inactive | inactive | inactive | – | inactive | – | inactive | – | – | –
14 | N#C/C=C/c1ccccc1 | inactive | inactive | inactive | inactive | inactive | – | inactive | inactive | inactive | – | inactive | inactive | – | inactive | inactive | – | inactive | inactive | – | –
15 | [Hg+2].[I-].[I-] | 4.48 µM (active) | 34.4 µM (active) | 30.6 µM (active) | 30.6 µM (active) | inactive | – | 1.95 µM (active) | – | 8 µM (active) | – | 9.77 µM (active) | inactive | – | 21.9 µM (active) | 4.33 µM (active) | – | – | – | – | –
16 | CCCCOP(=O)(CCCC)OCCCC | inactive | inactive | inactive | inactive | – | inactive | inactive | inactive | inactive | -2.44% | inactive | inactive | inactive | inactive | inactive | – | inactive | – | – | inactive
17 | c1ccc2c(c1)OCC(C1=NCCN1)O2 (configuration not stated) | inactive | 23.7 µM (active) | 29.8 µM (active) | 21.1 µM (active) | inactive | – | – | 49.2 µM (active) | – | – | – | inactive | – | 23.9 µM (active) | 21.1 µM (active) | 15 µM (active) | – | – | – | –
